From PubChem BioAssay AID1403 (National Center for Advancing Translational Sciences (NCATS), 2008)
Results filed as inconclusive are left out. The source made the active and inactive calls. Calls come from the whole dose curve; as a rule, active = well fitted curve in the direction sought with a large enough effect in the signal ratio; inconclusive = small, poorly fitted or top-dose-only effect, or a change in a side signal; inactive = no such curve, though single readings can be large or run the other way; the % refers to the signal ratio.

Molecular target: Follicle-stimulating hormone receptor (Homo sapiens) (UniProt P23945)
Assay: Counterscreen for Agonists of Thyroid Stimulating Hormone Receptor: HTRF Activity in a Follicle Stimulating Hormone Receptor Cell Line
From the text: NIH Chemical Genomics Center [NCGC] NIH Molecular Libraries Screening Centers Network [MLSCN] MLSCN Grant: 1 X01 MH080680-01 PI Name: Dr. Marvin Gershengorn, NIH NCGC Assay Overview: Confirmation of Thyroid Stimulating Hormone Receptor Agonists TSH is an alpha/beta heterodimeric glycoprotein hormone secreted from the anterior pituitary gland which belongs to the glycoprotein hormone family. The actions of TSH are mediated by a seven-transmembrane receptor, which upon TSH binding couples preferentially to the G-alpha (s) protein (Gs), resulting in activation of adenylate cyclase and increase in cyclic adenosine 3', 5' monophosphate (cAMP). The TSH receptor (THSR) is mainly expressed in thyroid follicular cells and regulates their growth and function. […] In order to confirm specificity of the compounds to the TSHR, a confirmatory assay was conducted on a similar family member, the Follicle Stimulating Hormone (FSH) receptor, transfected into a HEK 293 cell line, using an orthogonal detection technology to measure cAMP stimulation: antibody-based Homogeneous Time Resolved Fluorescence (HTRF).
NCGC Assay Protocol Summary: Homogeneous Time Resolved Fluorescence (HTRF) cAMP Assay. […] Plates were measured using the Envision plate reader (PerkinElmer, Boston, MA) with excitation at 330 nm and emissions of 615 nm and 660 nm. […]

| Structure (SMILES) | outcome |
| --- | --- |
| C=CCN1C(=O)C2(C(C(=O)OC)=C(N)Oc3c2c(=O)oc2ccccc32)c2ccccc21 (configuration not stated) | inactive |
| CCOC(=O)C1=C(N)Oc2c(c(=O)oc3ccccc23)C12C(=O)N(C)c1ccccc12 (configuration not stated) | inactive |
